# In PubChem BioAssay:
# Inconclusive results are not listed. The source made the active and inactive calls.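 The calls were made as follows, unless noted: active = growth inhibition above 25% in both replicates, a cutoff set 3 SD above the mean; inconclusive = above 25% in only one replicate; inactive = the rest.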
# Key:
# [1] = reducers of endogenous Her2 protein level, primary screen, SKBR3 breast tumor cells, AlphaScreen, ATP viability (AID 461;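 active = Her2 level under about 52% in both replicate screens, with viability over 70% of control, limit read from the data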;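 as to Her2 level: lower value means less Her2 protein in the cells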;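 as to viability: percent of carrier control wells set as 100% viability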); details: 18-24 h, measured here: SKBR3 viability, ATP luminescence, at 10 µM
# [2] = molecular target: Receptor tyrosine-protein kinase erbB-2 (Homo sapiens) (UniProt P04626); assay: as above; details: 18-24 h, at 10 µM, stronger effect = lower value
# Chain of Receptor tyrosine-protein kinase erbB-2 (Homo sapiens) (P04626 whole entry, looked up): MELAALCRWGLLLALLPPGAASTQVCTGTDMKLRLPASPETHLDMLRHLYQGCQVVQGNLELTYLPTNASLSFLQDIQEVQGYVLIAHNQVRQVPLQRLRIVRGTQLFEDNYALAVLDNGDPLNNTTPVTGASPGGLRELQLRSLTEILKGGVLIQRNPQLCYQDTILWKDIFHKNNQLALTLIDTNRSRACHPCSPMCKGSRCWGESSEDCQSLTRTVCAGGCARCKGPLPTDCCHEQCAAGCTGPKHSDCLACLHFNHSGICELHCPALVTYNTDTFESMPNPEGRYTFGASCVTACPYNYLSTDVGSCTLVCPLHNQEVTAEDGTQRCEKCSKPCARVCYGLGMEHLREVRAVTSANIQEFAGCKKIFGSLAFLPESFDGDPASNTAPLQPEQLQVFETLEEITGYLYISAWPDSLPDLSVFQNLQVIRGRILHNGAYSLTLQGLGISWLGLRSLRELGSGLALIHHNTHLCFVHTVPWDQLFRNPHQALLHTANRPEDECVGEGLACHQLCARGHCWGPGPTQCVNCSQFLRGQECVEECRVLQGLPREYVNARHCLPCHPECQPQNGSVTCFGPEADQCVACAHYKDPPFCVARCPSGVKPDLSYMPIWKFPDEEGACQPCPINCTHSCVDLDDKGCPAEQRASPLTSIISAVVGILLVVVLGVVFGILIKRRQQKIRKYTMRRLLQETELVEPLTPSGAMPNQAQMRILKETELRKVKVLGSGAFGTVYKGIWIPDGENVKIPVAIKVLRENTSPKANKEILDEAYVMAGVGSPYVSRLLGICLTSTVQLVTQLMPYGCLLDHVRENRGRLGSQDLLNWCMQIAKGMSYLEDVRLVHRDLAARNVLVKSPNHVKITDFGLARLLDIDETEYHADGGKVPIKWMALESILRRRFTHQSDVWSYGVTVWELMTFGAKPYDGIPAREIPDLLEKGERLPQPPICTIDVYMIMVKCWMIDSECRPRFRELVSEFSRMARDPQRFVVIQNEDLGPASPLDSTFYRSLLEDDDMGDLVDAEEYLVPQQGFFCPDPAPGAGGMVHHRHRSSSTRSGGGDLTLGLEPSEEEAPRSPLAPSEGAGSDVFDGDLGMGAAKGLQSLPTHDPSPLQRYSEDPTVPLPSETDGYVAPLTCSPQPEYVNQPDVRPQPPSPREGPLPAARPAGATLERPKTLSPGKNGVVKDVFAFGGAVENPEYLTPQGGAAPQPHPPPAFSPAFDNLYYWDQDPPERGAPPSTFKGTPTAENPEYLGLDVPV
# [3] = SK-BR-3 cell growth inhibitors, pilot screen, 24 h, human (AID 572;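 active = viability at or below 10% of carrier control in both of two separate runs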;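 also: compound exposure lasted between 18 and 24 h rather than exactly 24 h; 100% = carrier-treated control wells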); details: SK-BR-3 viability, CellTiter-Glo luminescence, at 10 µM, stronger effect = lower value
# [4] = HUVEC growth inhibition – cell-based, human, primary screen (AID 575;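 active = viability at or below 30% in both replicate assays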;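 also: 100% = median of untreated cell wells with 0.1% DMSO on each plate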); details: HUVEC proliferation, CellTiter-Glo luminescence, 72 h; at 10 µM; stronger effect = lower value
# [5] = growth inhibitors of H69AR lung tumor, primary screen, human, duplicate replicates (AID 580;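 active = viability at or under a set limit in both replicates, limit being median viability minus 3 SD, cut at about 48% in these data, passing the limit was not always enough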;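 also: 100% = mean luminescence of untreated wells and 0% = no signal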); details: H69AR lung tumor cells viability, ATP luminescence, 72 h; at 10 µM; stronger effect = lower value
# [6] = reversal of MRP1-mediated doxorubicin resistance, pilot screen, H69AR cells, doxorubicin co-treatment (AID 601;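 active = viability loss from added drug above about 55%, and viability with drug at most 40%, in both replicates, limit read from the data, passing the limit was not always enough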); details: CellTiter-Glo, 72 h, at 10 µM; for differential viability (reversal): stronger effect = higher value
# [7] = 384-well plate pilot, post-Golgi transport modulator project, inhibition of yeast transport mutant growth (AID 636; in the data active = inhibition above about 31%); details: absorbance 615 nm, about 18 h, stronger effect = higher value
# [8] = growth suppression of yeast trafficking mutant, preliminary HTS, modulators of trafficking downstream of Golgi apparatus project, 1536-format plate, OD 615 nm (AID 637; in the data active = inhibition above about 30%); details: yeast transport mutant growth, absorbance 615 nm, 18 h; stronger effect = higher value
# [9] = OD615 S. cerevisiae growth inhibition, permissive medium, pilot counter-assay, permissive growth control for S. cerevisiae lifespan shortening project (AID 705); details: OD615, 24 h, at 10 µM, stronger effect = higher value
# [10] = Restrictive medium S. cerevisiae growth inhibition, OD615, pilot screen of yeast lifespan reduction project, restrictive growth control (AID 706;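 active = growth inhibition above a set limit, 3 SD over mean compound inhibition, in both replicates, cut at about 43% in these data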;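 also: modified DeaD lifespan yeast strain shifted to restrictive glucose medium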); details: OD615, 48 h, at 10 µM, stronger effect = higher value
# [11] = viability gain of MRP-1-high H69AR cells under doxorubicin, pilot screen, MRP-1 activator project, CellTiter-Glo, duplicate (AID 807;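 active = viability increase at or above a cutoff of the median across tested compounds plus 3 SD, cut at about 8.5% in these data, passing the limit was not always enough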;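 also: compound pretreatment 18-22 h then 72 h combined with doxorubicin; 0% = doxorubicin alone and 100% = vehicle without doxorubicin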); details: H69AR viability with doxorubicin, CellTiter-Glo luminescence; at 10 µM; stronger effect = higher value
# [12] = growth suppression of beta-catenin knockout HCT116, pilot screen, human colon tumor cells (AID 823;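 active = cell viability at or below a set limit in both duplicate runs, the limit being the all-compound median minus 4 SD, cut at about 23% in these data, passing the limit was not always enough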;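 also: 0% = wells killed by 20 µM Hyamine and 100% = untreated DMSO cell wells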); details: CellTiter-Glo, 60 h, at 10 µM, stronger effect = lower value
# [13] = growth suppression of PTEN-deleted HCT116, pilot screen, cell-based, HCT116 clonal line, CellTiter-Glo (AID 824;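 active = viability at or below 27.92% in each of two runs, the all-compound median minus 4 SD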;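 also: 0% = 20 µM Hyamine control and 100% = vehicle cell control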); details: 60 h, at 10 µM, stronger effect = lower value
# [14] = inhibitors of the yeast RAM network, pilot screen, dse1pr::URA3 reporter, 5-FOA selection (AID 869;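 active = inhibition over a set limit, the all-compound mean plus 3 SD, in both replicate runs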;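 also: 0% = DMSO wells with no growth and 100% = 10 µM 1-NA-PP1 with full growth; RAM network block rescues cells from 5-FOA so hits raise OD615 growth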); details: S. cerevisiae dse1pr::URA3 5-FOA growth, OD615, 2 d; at 10 µM; stronger effect = higher value; strain carries analog-sensitive mutant Cbk1 kinase
# [15] = RAM signaling pathway blockade in yeast – S. cerevisiae, Pdr1DBD-CYC8 efflux-inhibited sensitized strain, primary screen (AID 1298;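 active = RAM network inhibition above 8.4% in each of two replicates, 3 SD over the compound average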;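 also: 0% = DMSO untreated cells without growth and 100% = 10 µM 1-NA-PP1 full growth; higher means more yeast growth rescued from 5-FOA killing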); details: S. cerevisiae cbk1-as DSE1-URA3 strain, 5-FOA growth OD615, 2 d; at 50 µM; stronger effect = higher value
# [16] = H69AR cells + 2 uM doxorubicin, measured here: viability with 2 uM doxorubicin, stronger effect = lower value
# [17] = H69AR cells, compound alone cytotoxicity
Structure (SMILES),viability [1] [%],Her2 level [2],viability [3],viability [4],viability [5],differential viability (reversal) ([6]; H69AR cells + 2 uM doxorubicin),"viability [6, 16] [%]","viability [6, 17] [%]",inhibition [7],inhibition [8],growth inhibition [9],growth inhibition [10],viability increase [11],viability [12],viability [13],inhibition [14],RAM network inhibition [15]
CCN(CC)S(=O)(=O)c1ccc2oc(C(=O)N3CCOCC3)c(C)c2c1,79.5,101% (inactive),79.5% (inactive),106% (inactive),96.5% (inactive),-0.525% (inactive),97,96.5,0.67% (inactive),-4.84% (inactive),-6.28% (inactive),-17.5% (inactive),0.12% (inactive),93.7% (inactive),98.8% (inactive),-0.09% (inactive),-0.22% (inactive)
Cc1ccc(C2CC(c3ccc(C)cc3)n3nc(N)nc3N2)cc1 (stereo not given),95,109% (inactive),95% (inactive),102% (inactive),88.5% (inactive),-8.68% (inactive),97.1,88.5,-1.79% (inactive),-1% (inactive),1.83% (inactive),12.3% (inactive),-0.92% (inactive),96.7% (inactive),93.1% (inactive),1.34% (inactive),1.75% (inactive)
Cc1ccc(C)c(C(=O)CC2(O)C(=O)N(C)c3ccccc32)c1 (stereo not given),112,113% (inactive),112% (inactive),105% (inactive),92.2% (inactive),10.1% (inactive),82.1,92.2,-4.68% (inactive),-1.5% (inactive),-8.69% (inactive),-12.9% (inactive),-0.65% (inactive),107% (inactive),97.2% (inactive),3.41% (inactive),-0.11% (inactive)
Cc1c(C)c2ccc(OC3CCCCC3=O)cc2oc1=O (stereo not given),100,112% (inactive),100% (inactive),82.6% (inactive),85.8% (inactive),10.4% (inactive),75.4,85.8,-1.92% (inactive),-2.67% (inactive),-16.6% (inactive),-7.25% (inactive),0.57% (inactive),104% (inactive),101% (inactive),0.48% (inactive),1.93% (inactive)
COc1ccc(-c2cnc(SCC(=O)Nc3ccc4c(c3)OCO4)n2Cc2ccco2)cc1,102,70.5% (inactive),102% (inactive),76.9% (inactive),83.4% (inactive),-9.64% (inactive),93.1,83.4,0.39% (inactive),-6.03% (inactive),1.77% (inactive),10.1% (inactive),-3.05% (inactive),67.4% (inactive),67.4% (inactive),1.66% (inactive),0.61% (inactive)
O=C(CSc1nnc(Cn2c(=O)sc3ccccc32)n1-c1ccccc1)Nc1nccs1,97,106% (inactive),97% (inactive),66.9% (inactive),84.2% (inactive),0.24% (inactive),84,84.2,-5.73% (inactive),-4.43% (inactive),11.2% (inactive),27.2% (inactive),-3.44% (inactive),89.5% (inactive),90% (inactive),2.44% (inactive),2.05% (inactive)
CCn1c(SCC(=O)Nc2cc(C)ccc2C)nc2c(c1=O)SC(C)C2 (stereo not given),90.5,116% (inactive),90.5% (inactive),74% (inactive),83.1% (inactive),15.4% (inactive),67.8,83.1,-1.73% (inactive),-0.5% (inactive),-9.3% (inactive),-6.79% (inactive),-4.15% (inactive),93.6% (inactive),91.5% (inactive),1.16% (inactive),4.64% (inactive)
CCCCn1c(CN2CCN(c3ccccc3)CC2)nc2c1c(=O)n(C)c(=O)n2C,89,105% (inactive),89% (inactive),85.7% (inactive),85.6% (inactive),19.2% (inactive),66.4,85.6,-2.27% (inactive),-3.67% (inactive),-4.55% (inactive),1.55% (inactive),-3.11% (inactive),36.1% (inactive),65.2% (inactive),0.475% (inactive),2.8% (inactive)
Cc1cccc(-n2nc3c(c2NC(=O)CCC2CCCCC2)CS(=O)C3)c1C (stereo not given),95,94.5% (inactive),95% (inactive),86.3% (inactive),90.9% (inactive),1.55% (inactive),89.3,90.9,-4.13% (inactive),1.33% (inactive),-8.41% (inactive),1.94% (inactive),-1.85% (inactive),91.8% (inactive),92.1% (inactive),1.02% (inactive),1.36% (inactive)
O=P(O)(CN1CCCCCC1)CN1CCCCCC1,93,97.5% (inactive),93% (inactive),96.6% (inactive),107% (inactive),7.6% (inactive),99.2,107,-2.84% (inactive),-0.82% (inactive),-16.8% (inactive),-8.96% (inactive),1.45% (inactive),98.3% (inactive),105% (inactive),0.24% (inactive),4.85% (inactive)
